Data on seven compounds can be found in PubChem BioAssay (NCATS).

Assay [1] concerns the target Transient receptor potential cation channel subfamily V member 1 (Homo sapiens) (UniProt Q8NER1). Kind of assay: HTS Assay for Compounds that Act as Enhancers of the Vanilloid Receptor 1 (AID 488979). Also: 0% is about no effect. Summed up: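 TRPV1-expressing cells loaded with Fluo-8 calcium dye; compounds added and calcium influx read kinetically for 3 min (agonist phase), then capsaicin at EC20 added and read 2 min more for enhancement. Fluorescence ex 480/em 520 nm.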

Assay [2] concerns the target Thyrotropin receptor (Homo sapiens) (UniProt P16473). Nature of the assay: qHTS Assay for Antagonists of the Thyroid Stimulating Hormone Receptor (AID 488980). Also: series mostly up to about 58 µM; 0% is about no effect. Summed up: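 TSHR-transfected HEK293 cells (2000/well) in HEPES-buffered HBSS with 70 uM RO 20-1724 were stimulated with 4 nM TSH (EC80, final) in the presence of compound. cAMP was measured by HTRF competition after lysis and 30 min at RT.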
For orientation: Quantitative high-throughput screening tests each substance at several concentrations.

In assay [3] the target is D(1A) dopamine receptor (Homo sapiens) (UniProt P21728). Kind of assay: HTS Assay for Allosteric Agonists of the Human D1 Dopamine Receptor: Primary Screen for Agonists (AID 488981). Also: 0% is about no effect. The procedure, abridged: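 Tetracycline-induced HEK293 T-REx cells force-coupled to calcium signalling were incubated overnight at 30 C and dye-loaded at room temperature. Calcium flux over 180 s after compound addition flagged agonists; a further 180 s read after EC20 dopamine flagged potentiators.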
D(1A) dopamine receptor (Homo sapiens), sequence (P21728 whole entry, looked up): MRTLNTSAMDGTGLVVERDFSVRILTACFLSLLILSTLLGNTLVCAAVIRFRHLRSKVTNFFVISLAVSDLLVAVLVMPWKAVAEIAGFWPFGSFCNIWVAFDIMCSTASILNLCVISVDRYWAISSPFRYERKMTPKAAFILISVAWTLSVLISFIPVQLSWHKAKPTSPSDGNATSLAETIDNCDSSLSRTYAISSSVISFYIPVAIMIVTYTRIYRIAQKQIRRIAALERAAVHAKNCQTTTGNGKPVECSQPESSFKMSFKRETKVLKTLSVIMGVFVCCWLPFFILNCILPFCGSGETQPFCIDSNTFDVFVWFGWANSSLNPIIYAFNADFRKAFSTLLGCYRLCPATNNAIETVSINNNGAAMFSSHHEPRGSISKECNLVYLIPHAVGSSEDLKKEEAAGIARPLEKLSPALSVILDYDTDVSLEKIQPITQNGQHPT

For assay [4] the target is unchanged. Nature of the assay: HTS Assay for Allosteric Agonists of the Human D1 Dopamine Receptor: Primary Screen for Antagonists (AID 488983).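 Also: calcium flux response to an EC80 dopamine challenge measured with no-wash dye; % is scaled to controls: 0 for no effect and ±100 for the full control effect; nearly all actives have a fitted effect of over 65% in size.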 Summed up: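 Calcium flux readout, no-wash dye, inducible HEK293 T-REx D1 line (force-coupled). Compound added after 10 s baseline, 180 s kinetic read; then dopamine at EC80, further 180 s read.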
Assay [5] can be described thus: Validation screen for small molecules that induce genotoxicity in human embryonic kidney (HEK293T) cells expressing luciferase-tagged ELG1 (AID 493106). Also: 0% is about no effect. The procedure, abridged:
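qHTS format; 2,000 HEK293T ELG1-luc cells/well; 23 nL compound via pin tool; 16 hr, 37 °C/5% CO2; ONE-Glo, 30 min RT; luminescence read.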

For assay [6], the target named is ATPase family AAA domain-containing protein 5 (Homo sapiens) (UniProt Q96QE3). Kind of assay: Validation screen for small molecules that inhibit ELG1-dependent DNA repair in human embryonic kidney (HEK293T) cells expressing luciferase-tagged ELG1 (AID 493107).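 Also: cells co-treated with the DNA-damaging agent 5-fluorouridine alongside compound; series mostly up to about 46 µM; % is scaled to controls: 0 for no effect and ±100 for the full control effect; inhibitors lower the ELG1-luciferase luminescence signal; nearly all actives have a fitted effect of over 70% in size.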 Summed up: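 ELG1-luciferase HEK293T reporter; 5-fluorouridine + compound/DMSO, 16 hr, 37 °C, 5% CO2; ONE-Glo 30 min RT; luminescence read, qHTS format.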
ATPase family AAA domain-containing protein 5 (Homo sapiens), sequence (Q96QE3 whole entry, looked up, the tested form may be a part): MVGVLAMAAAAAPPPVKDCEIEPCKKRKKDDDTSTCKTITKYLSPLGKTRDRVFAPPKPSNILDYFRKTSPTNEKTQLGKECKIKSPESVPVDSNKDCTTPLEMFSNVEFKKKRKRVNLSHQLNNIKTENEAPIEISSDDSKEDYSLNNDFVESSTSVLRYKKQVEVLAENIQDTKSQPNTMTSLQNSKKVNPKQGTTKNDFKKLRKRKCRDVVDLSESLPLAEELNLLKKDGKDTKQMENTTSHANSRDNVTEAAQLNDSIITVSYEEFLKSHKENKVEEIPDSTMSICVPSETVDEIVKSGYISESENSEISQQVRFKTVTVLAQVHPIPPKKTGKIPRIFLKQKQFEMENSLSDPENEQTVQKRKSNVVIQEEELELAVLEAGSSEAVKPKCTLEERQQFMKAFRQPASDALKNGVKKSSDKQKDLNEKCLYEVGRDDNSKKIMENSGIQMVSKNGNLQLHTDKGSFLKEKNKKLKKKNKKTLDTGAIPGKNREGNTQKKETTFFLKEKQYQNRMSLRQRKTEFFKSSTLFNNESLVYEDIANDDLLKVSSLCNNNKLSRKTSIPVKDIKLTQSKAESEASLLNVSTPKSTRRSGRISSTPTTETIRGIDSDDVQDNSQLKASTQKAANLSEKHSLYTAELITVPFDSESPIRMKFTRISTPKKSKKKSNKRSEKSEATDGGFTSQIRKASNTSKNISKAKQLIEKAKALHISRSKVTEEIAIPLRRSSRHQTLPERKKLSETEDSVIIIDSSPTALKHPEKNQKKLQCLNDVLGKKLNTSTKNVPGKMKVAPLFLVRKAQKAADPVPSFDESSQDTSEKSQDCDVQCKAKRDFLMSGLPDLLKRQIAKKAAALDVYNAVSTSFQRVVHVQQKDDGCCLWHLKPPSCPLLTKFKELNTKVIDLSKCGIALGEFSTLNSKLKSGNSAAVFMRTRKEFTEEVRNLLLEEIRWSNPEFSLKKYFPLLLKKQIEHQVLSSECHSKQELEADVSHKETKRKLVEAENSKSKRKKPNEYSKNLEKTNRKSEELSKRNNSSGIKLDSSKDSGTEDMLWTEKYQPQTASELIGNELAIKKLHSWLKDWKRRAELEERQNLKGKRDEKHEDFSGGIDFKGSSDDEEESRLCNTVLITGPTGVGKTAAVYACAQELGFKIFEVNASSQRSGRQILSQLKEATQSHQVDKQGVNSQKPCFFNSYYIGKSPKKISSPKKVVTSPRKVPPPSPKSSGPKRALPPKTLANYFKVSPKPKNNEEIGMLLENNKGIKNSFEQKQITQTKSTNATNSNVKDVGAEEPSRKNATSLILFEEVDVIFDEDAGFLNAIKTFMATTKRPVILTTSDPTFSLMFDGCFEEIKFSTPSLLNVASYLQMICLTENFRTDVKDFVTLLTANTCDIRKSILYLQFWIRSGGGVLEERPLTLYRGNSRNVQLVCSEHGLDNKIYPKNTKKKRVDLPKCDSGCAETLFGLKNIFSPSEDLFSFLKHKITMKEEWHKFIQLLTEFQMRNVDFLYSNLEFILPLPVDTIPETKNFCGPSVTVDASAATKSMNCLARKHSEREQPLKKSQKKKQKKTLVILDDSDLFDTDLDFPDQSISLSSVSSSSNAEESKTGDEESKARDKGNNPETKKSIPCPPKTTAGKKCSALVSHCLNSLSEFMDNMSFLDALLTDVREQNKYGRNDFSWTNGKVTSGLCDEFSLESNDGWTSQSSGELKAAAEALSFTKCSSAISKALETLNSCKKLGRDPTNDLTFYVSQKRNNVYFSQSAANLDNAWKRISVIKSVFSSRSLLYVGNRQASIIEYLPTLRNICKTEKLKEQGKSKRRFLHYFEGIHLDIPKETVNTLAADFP

Assay [7] addresses Thyrotropin-releasing hormone receptor (Homo sapiens) (UniProt P34981). Nature of the assay: qHTS for Small Molecule Agonists and Allosteric Enhancers of Human TRH Receptor: Validation Screen for Agonists (AID 493127;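 active = calcium activation more than 3 SD above the typical response in the agonist read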;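 also: intracellular calcium rise by fluo-8 fluorescence before TRH EC20 addition; 0% is about no effect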). As to conditions: TRH receptor agonist cell assay; at 2 µM; stronger effect = higher value. Summed up:
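Read-out: intracellular calcium release measured kinetically by FDSS (fluo-8, ex 480/em 530 nm), 1 reading/s after a 10-cycle baseline. TRHR cells, 2000/well, cultured 18 h at 33.5C, dye-loaded at room temp. Compound-evoked positive calcium signal flags agonists.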

Assay [8] is described as follows: Nrf2 qHTS screen for inhibitors: Validation (AID 493153; active = well fitted inhibition curve with a large enough effect in the main read-out, with a control signal flat, not every such curve was filed as active). As to conditions: Potency: luciferase luminescence; viability change: measured here: cytotoxicity max response. Summed up: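 Concentration-response test in A549 ARE_Fluc reporter cells (5% FBS OPTI-MEM), compound exposure 18-24 h at 37°C, 5% CO2. Cell viability measured first by CellTiter-Fluor fluorescence; ARE-driven luciferase luminescence then measured as Nrf2 activity.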

Assay [9] can be described thus: qHTS for Inhibitors of Cell Surface uPA Generation: Validation Assay (AID 493164).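 Also: RAW 264.7 macrophage cells exposed to compound for 18 h; 0% is about no effect.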 Summed up: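 Compounds are titrated over seven points (2.45 nM–38.3 uM final) onto pre-plated RAW 264.7 cells and incubated for 18 h. Retained intracellular ATP, measured with ATP-Lite, indicates blocked lethal factor entry.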
In assay [10] the target is Galactokinase (Homo sapiens) (UniProt P51570). Kind of assay: qHTS Validation Assay for Inhibitors of Human Galactokinase (GALK) (AID 493189). Also: 0% is about no effect. The procedure, abridged: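 GALK (5 nM) with 35 uM ATP and 100 uM galactose in HEPES pH 8.0 with MgCl2, NaCl, DTT and BSA. Reaction ran 1 h at room temperature. Residual ATP read by Kinase-Glo Plus luminescence.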
Assay [11] can be described thus: Validation screen for small molecules that induce DNA re-replication in SW480 colon adenocarcinoma cells (AID 504364). Also: 0% is about no effect. Summed up: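 Read-out: total Hoechst intensity of nuclei by fluorescence scanning imager; hits raise the fraction of nuclei with elevated DNA content. Cells received compound for 48 hr at 37 C before a 40 min stain.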
Assay [12] has as its target Peptidyl-prolyl cis-trans isomerase NIMA-interacting 1 (Homo sapiens) (UniProt Q13526). Nature of the assay: qHTS Validation Assay to Find Inhibitors of Pin1 (AID 504536; active = well fitted inhibition curve with a large enough effect in the polarisation, with a control signal flat, not every such curve was filed as active; the % refers to the polarisation;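 also: 0% = full Pin1 enzyme wells and -100% = no-enzyme wells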). The procedure, abridged:
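Fluorescence polarization competition: compounds (titration) displace HiFluor-488-labeled Pin1-1b peptide from Pin1 (0.3 uM final) in pH 7.5 HEPES buffer with DTT, 10 min at room temperature; %Activity normalized to no-enzyme wells, curves fitted.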

Assay [13] concerns the target Phosphoglycerate kinase, glycosomal (Trypanosoma brucei brucei) (UniProt P07378). Nature of the assay: qHTS Validation Assay to Find Inhibitors of Phosphoglycerate Kinase (AID 504547).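 Also: control wells lack PGK and mark full inhibition.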 The procedure, abridged: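 In TEA buffer (100mM, pH 7.6) containing 5mM MgCl2 and 0.01% Tween-20, the GAPDH-coupled PGK reaction proceeded for 60 minutes at room temperature before a single luminescence reading using Kinase-Glo Plus.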

For assay [14], the target named is phosphoglycerate mutase (Leishmania major) (UniProt Q4Q090). Kind of assay: qHTS Validation Assay to Find Inhibitors of Phosphoglycerate Mutase (AID 504548). Also: series mostly up to about 58 µM; % is scaled to controls: 0 for no effect and ±100 for the full control effect. Summed up: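 Lm PGAM 1.25nM final; 100 mM TEA pH 7.6, 5 mM MgCl2, 0.01% Tween-20; 45 min RT; Kinase-GloPlus, 10 min; end-point luminescence. Enzyme-free wells as negative controls.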
For assay [15], the target named is Ubiquitin carboxyl-terminal hydrolase 1 (Homo sapiens) (UniProt O94782). Kind of assay: Inhibitors of USP1/UAF1: Pilot qHTS (AID 504865). Also: nearly all actives have a fitted effect of over 35% in size. Also: potency is read from the fitted curve at half-maximal effect. The procedure, abridged:
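USP1/UAF1 complex at 1 nM preincubated 15 min at room temperature with compound, then Ub-Rho substrate added at 150 nM final. Fluorescence (480/540 nm) read kinetically in 50 mM HEPES pH 7.8, 0.5 mM EDTA, 1 mM TCEP, 0.1 mg/ml BSA, 0.01% Tween-20.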

A short description of assay [16]: qHTS for Inhibitors of ATXN expression: Validation of Cytotoxic Assay (AID 588349). Also: % is scaled to controls: 0 for no effect and ±100 for the full control effect. The procedure, abridged: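 Cytotoxicity counter-screen: HEK293 cells exposed to compound titrations, 72 hr, 37 degrees C. Read-out is intracellular ATP (CellTiter Glo luminescence) as a viability measure.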
Assay [17] in a line: qHTS for Inhibitors of ATXN expression: Validation (AID 588378). Also: series mostly up to about 57 µM; % is scaled to controls: 0 for no effect and ±100 for the full control effect; nearly all actives have a fitted effect of over 75% in size. The procedure, abridged: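 HEK293 cells carrying ATXN2-firefly luciferase reporter, treated with compound 24 h at 37 °C. Viability read first by CellTiter-Fluor (405/525 nm), then reporter expression by Bright-Glo luminescence; controls were a known ATXN2 expression inhibitor and a luciferase inhibitor.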
Assay [18] deals with ATP-dependent 6-phosphofructokinase (Trypanosoma brucei brucei) (UniProt O15648). Kind of assay: qHTS Assay to Find Inhibitors of T. brucei phosphofructokinase: hit validation (AID 492961).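 Also: luminescence reports ADP formed as PFK phosphorylates fructose-6-phosphate with ATP; series mostly up to about 51 µM; % is scaled to controls: 0 for no effect and ±100 for the full control effect.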 Summed up:
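Reaction: 0.1 M triethanolamine pH 8.0, 5 mM MgCl2, F6P 0.5 mM, ATP 0.1 mM, PFK 1.25 nM, 45 min RT. Read-out: ADP-Glo luminescence. Analysis: concentration-response fits, classed by r2 and efficacy.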

SMILES strings stand for the structures. Values joined by “and” are separate entries in the source; they are usually repeats but may differ in a detail not shown here. Equal values may be shown once. Records with an inconclusive call do not appear. Active and inactive are the calls of the source. Unless noted, calls follow the shape of the dose curve; as a rule, active = well fitted curve in the direction sought with a large enough effect; inconclusive = small, poorly fitted or top-dose-only effect, or another doubt; inactive = no such curve, though single readings can be large; an effect the other way counts as inactive or inconclusive.

Transient receptor potential cation channel subfamily V member 1 (Homo sapiens), sequence (Q8NER1 whole entry, looked up): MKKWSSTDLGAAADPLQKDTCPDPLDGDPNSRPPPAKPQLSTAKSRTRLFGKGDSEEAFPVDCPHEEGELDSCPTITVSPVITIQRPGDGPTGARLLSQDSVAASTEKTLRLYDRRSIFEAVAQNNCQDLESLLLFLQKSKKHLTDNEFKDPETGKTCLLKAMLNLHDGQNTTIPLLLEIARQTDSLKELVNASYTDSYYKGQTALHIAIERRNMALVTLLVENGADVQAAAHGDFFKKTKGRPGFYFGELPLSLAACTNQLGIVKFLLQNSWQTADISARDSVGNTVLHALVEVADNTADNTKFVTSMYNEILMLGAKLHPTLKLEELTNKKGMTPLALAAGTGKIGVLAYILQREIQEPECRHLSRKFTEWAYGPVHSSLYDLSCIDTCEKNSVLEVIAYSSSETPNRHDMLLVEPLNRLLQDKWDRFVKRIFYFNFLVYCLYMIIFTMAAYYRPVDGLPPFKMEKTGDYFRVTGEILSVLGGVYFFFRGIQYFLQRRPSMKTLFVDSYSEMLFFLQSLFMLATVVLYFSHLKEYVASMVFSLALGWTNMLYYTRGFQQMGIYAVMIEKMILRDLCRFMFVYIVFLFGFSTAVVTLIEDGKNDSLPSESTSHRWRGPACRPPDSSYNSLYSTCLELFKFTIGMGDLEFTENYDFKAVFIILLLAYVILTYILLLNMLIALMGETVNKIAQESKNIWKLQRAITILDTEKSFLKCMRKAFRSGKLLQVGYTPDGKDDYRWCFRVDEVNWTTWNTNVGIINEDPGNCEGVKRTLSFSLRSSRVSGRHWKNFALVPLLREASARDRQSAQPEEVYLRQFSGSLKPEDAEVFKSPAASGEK
Thyrotropin-releasing hormone receptor (Homo sapiens), sequence (P34981 whole entry, looked up): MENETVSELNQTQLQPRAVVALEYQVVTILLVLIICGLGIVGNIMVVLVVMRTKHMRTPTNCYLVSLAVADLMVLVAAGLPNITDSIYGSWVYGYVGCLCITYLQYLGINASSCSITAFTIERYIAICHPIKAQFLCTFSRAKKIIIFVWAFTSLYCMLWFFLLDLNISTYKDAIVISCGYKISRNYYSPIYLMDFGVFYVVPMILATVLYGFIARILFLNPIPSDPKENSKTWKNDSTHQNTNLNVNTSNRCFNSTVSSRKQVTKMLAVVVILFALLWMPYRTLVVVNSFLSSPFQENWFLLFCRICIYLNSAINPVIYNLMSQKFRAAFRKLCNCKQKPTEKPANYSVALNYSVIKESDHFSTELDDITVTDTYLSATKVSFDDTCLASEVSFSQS
Ubiquitin carboxyl-terminal hydrolase 1 (Homo sapiens), sequence (O94782 whole entry, looked up): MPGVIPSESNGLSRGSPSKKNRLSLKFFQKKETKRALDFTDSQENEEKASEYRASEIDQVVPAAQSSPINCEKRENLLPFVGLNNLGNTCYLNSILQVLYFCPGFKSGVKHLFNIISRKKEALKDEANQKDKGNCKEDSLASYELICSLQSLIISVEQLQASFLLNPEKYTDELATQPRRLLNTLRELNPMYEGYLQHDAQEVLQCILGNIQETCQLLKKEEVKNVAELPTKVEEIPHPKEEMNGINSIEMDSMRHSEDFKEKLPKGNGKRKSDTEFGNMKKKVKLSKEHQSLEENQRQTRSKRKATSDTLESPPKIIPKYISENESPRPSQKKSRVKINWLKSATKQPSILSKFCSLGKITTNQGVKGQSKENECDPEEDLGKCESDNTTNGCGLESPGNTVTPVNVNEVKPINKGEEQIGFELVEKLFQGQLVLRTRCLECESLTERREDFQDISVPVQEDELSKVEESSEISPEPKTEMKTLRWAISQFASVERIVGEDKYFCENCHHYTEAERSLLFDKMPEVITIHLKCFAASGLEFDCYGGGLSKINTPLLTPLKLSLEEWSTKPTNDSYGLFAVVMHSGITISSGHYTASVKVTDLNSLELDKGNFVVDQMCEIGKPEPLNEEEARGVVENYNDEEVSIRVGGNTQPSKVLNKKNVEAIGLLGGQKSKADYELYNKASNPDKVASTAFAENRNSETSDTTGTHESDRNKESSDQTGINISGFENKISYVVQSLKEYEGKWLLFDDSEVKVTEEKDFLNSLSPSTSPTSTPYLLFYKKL
Peptidyl-prolyl cis-trans isomerase NIMA-interacting 1 (Homo sapiens), sequence (Q13526 whole entry, looked up): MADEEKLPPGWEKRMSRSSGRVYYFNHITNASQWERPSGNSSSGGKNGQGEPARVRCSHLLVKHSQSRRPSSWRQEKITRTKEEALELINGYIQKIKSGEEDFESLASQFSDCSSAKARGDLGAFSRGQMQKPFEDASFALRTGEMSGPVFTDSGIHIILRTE
Phosphoglycerate kinase, glycosomal (Trypanosoma brucei brucei), sequence (P07378 whole entry, looked up): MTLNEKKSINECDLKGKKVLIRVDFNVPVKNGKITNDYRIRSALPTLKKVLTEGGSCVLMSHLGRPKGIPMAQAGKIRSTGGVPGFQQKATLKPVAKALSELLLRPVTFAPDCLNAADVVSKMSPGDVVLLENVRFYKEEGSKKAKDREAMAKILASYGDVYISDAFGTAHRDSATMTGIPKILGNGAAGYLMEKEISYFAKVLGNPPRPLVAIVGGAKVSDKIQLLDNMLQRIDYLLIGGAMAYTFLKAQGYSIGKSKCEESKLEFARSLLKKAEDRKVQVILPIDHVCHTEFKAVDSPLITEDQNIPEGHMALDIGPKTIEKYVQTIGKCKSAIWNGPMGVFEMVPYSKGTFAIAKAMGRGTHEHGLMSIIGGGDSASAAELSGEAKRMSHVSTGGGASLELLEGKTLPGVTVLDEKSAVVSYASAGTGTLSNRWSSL

Turning to `CN(C)CC[C@@H](c1ccc(Cl)cc1)c1ccccn1`, the result in [1], in assay [2], in assay [6], in [9], in assay [10] and in assay [11] was inactive. Moreover, the result in [12], in assay [13] and in assay [14] was inactive. The Potency entry in [3], in assay [4], in assay [5], in assay [8], in assay [15] and in assay [16] was “inactive” throughout. Further, the Potency result in assay [17] is “inactive”. Further, the activation in assay [7] was 1.56% (inactive). The viability change in [8] is 8.9%.
`Cc1cc(N)c2ccccc2[n+]1CCCCCCCCCC[n+]1c(C)cc(N)c2ccccc21`: the outcome in [1], in assay [2], in assay [9], in [10], in assay [11] and in assay [12] was inactive. Further, the compound was called inactive in [13] and in [14]. Also, the Potency result in assay [3], in [18], in assay [5] and in assay [15] was “inactive” throughout. Besides, in [7], the activation is 0.812% (inactive).
As for `CCN(CC)CCOC(=O)C1(C2CCCCC2)CCCCC1`, the outcome in assay [1], in assay [2], in assay [6], in [9], in assay [10] and in assay [11] was inactive. For the same compound, the compound was classed as inactive in assay [12], in [13] and in assay [14]. Further, the Potency result in assay [5], in assay [8] and in assay [15] was “inactive” throughout. The activation in [7] was -6.69% (inactive). The viability change in [8] is -2.64%.
Regarding `CC(C)(C(=O)O)c1ccc(C(O)CCCN2CCC(C(O)(c3ccccc3)c3ccccc3)CC2)cc1` (stereo not given), the result in [1], in assay [2], in [6], in assay [9], in assay [11] and in assay [12] was inactive. In addition, the compound was called inactive in assay [13] and in [14]. The Potency entry in assay [3], in assay [4], in assay [5], in assay [8], in assay [16] and in assay [17] was “inactive” in each case. For the same compound, the activation in assay [7] is -0.125% (inactive). Besides, the viability change in assay [8] amounted to 5.93%.
For `CNCC(O)c1ccc(O)c(O)c1` (stereo not given), the outcome in [1], in [2], in assay [6], in assay [9], in assay [10] and in [11] was inactive. Further, the call in assay [12], in [13] and in assay [14] was inactive. The Potency result in [5], in assay [8], in assay [15] and in [17] was “inactive” throughout. Further, the activation in [7] was 0.938% (inactive). Further, in assay [8], the viability change was determined as 1.42%.
`CC(C)NC[C@H](O)c1ccc(O)c(O)c1`: the result in assay [1], in assay [2], in [6], in [9], in assay [10] and in assay [11] was inactive. The compound was called inactive in assay [12], in assay [13] and in assay [14]. The Potency entry in assay [3], in assay [4], in assay [5], in assay [8], in [15] and in assay [16] was “inactive” throughout. The activation in assay [7] was -0.125% (inactive) and 0.875% (inactive). Besides, the viability change in assay [8] was 2.86% and 6.15%.
Regarding `CC1=C(/C=C/C(C)=C/C=C/C(C)=C/C(=O)O)C(C)(C)CCC1`, the result in assay [1], in assay [6], in assay [9], in assay [10], in assay [11] and in [12] was inactive. Moreover, the outcome in assay [13] and in [14] was inactive. Further, the Potency result in assay [3], in [4], in [5], in [8], in assay [16] and in assay [17] was “inactive” throughout. In addition, in assay [7], the activation is 0.375% (inactive). The viability change in [8] is -3.39%. Further, the Potency in assay [15] was 79.4 µM (active).
